According to PubChem BioAssay AID1347076 (National Center for Advancing Translational Sciences (NCATS), 2019):
Out of some 400,000 compounds screened, about 13,000 (3.2%) were called active. Roughly 18% stayed inconclusive and do not appear here. The full list was thinned out, with actives kept by preference. Values without a mark were called inactive. Calls come from the whole dose curve; as a rule, active = well fitted cell-killing curve with a large enough effect; inconclusive = small, poorly fitted or top-dose-only effect, or effect the other way; inactive = flat fitted curve, though single readings scatter.

Experiment: qHTS assay for MDR1-selective chemotherapeutics: Primary screen using the drug-selected MDR subline cells KB-V1; note: nearly all actives have a fitted effect of over 60% in size
Settings: KB-V1 MDR cells viability, CellTiter-Glo, 72 h; series mostly up to 46.1 µM; activity change, negative = cytotoxicity: at the top concentration
Outline: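 Cells of the MDR subline KB-V1 are plated, dosed with compound at multiple concentrations, and incubated 72 h at 37 degrees C; CellTiter-Glo is then added and luminescence read after 10 min.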
% is set by controls: 0 for no effect and ±100 for the full control effect; potency is the fitted concentration of half-maximal effect.

| SMILES | activity change, negative = cytotoxicity [%] | Potency |
| --- | --- | --- |
| CCOc1cc(-c2nnc(SCC(=O)NC3CCCCC3)nc2-c2ccc(OC)c(OCC)c2)ccc1OC | 2.67 |  |
| CCn1c(Cc2ccc(OC)cc2)nnc1SCC(=O)Nc1ccc(N2CCOCC2)cc1 | -26.1 |  |
| COc1ccc(CC(=O)NC(C)c2ccc(Cl)c(Cl)c2)cc1S(=O)(=O)N1CCOCC1 (configuration not stated) |  | 23.1 µM (active) |
| Cc1ccc(-c2cnc(C(O)c3cc(Cl)cc(Cl)c3)[nH]2)cc1 (configuration not stated) | -1.01 |  |
| COc1ccc(CSc2nc(N3CCOCC3)c3c(c2C#N)CC(C)(C)OC3)cc1 | -7.53 |  |
| CCN(CC(=O)Nc1ccc2c(c1)OCCO2)Cc1cc(=O)oc2cc(C)c(C)cc12 |  | 5.17 µM (active) |
| N#CNC1=NCN(CCc2ccccc2)CN1 | 4.58 |  |
| CN(C)Cc1cn(-c2ccccc2)nc1-c1ccccc1 | -7.78 |  |
| O=C(CN(c1ccccc1)S(=O)(=O)c1ccc(Cl)cc1)Nc1ccccc1C(=O)N1CCCC1 |  | 5.8 µM (active) |
| O=[N+]([O-])c1ccc2[nH]c3c(c2c1)CCCC3O (configuration not stated) |  | 20.6 µM (active) |
| CCOc1ccc(N(CC)S(=O)(=O)N2CCCC(C(=O)Nc3ccc(C(C)=O)cc3)C2)cc1 (configuration not stated) | -22.2 |  |
| COc1cc(C(O)c2nc(-c3cccc(C(=O)O)c3)cs2)ccc1F (configuration not stated) | 0 |  |
| COc1cc(/C=N/NC(=O)c2ccoc2C)ccc1OCCN1CCCCC1 | 22.5 |  |
| CCCCN(C)S(=O)(=O)c1ccc(C(=O)Nc2sc3c(c2C(N)=O)CC(C)(C)NC3(C)C)cc1 | 0 |  |
| CC12CCC(C(=O)N(c3cccc(Cl)c3)C1=O)C2(C)C (configuration not stated) | -8.2 |  |
| CN(C(=O)CSc1nnnn1-c1ccccc1)C1CCCCC1 | -7.24 |  |
| O=S(=O)(Nc1ccccn1)c1cccc(S(=O)(=O)c2ccc(Cl)cc2)c1 | -22.4 |  |
| COc1ccc(NC(=O)c2sc(=O)n(Cc3ccc(S(=O)(=O)N(C)C)cc3)c2C)cc1 |  | 9.2 µM (active) |
| O=C1NC(Cc2ccccc2)c2nc3ccc(Br)cc3c(=O)n2-c2cc3ccccc3cc21 (configuration not stated) | -22.4 |  |
| O=C(NCc1ccccc1)C1CCCN(S(=O)(=O)c2cccs2)C1 (configuration not stated) | -11.5 |  |
| COc1ccc(OC)c(-n2nnc3c(sc4nc(C)c(Br)c(C)c43)c2=O)c1 | 0.722 |  |
| O=C(Nc1ccc(OCCO)cc1)c1csc([C@H]2C[C@H](O)[C@@H](CO)O2)n1 | 4.16 |  |
| C=CCN1CCN(c2ccncc2S(=O)(=O)N2CCN(C)CC2)CC1 | -1.22 |  |
| CCC(O)CNc1nc(-n2nc(C)cc2C)nc2sc3c(c12)CC(C)(C)OC3 (configuration not stated) |  | 2.59 µM (active) |
| Cc1ccc(N2CCN(C(=S)Nc3cc(C)ccn3)CC2)cc1 | 0 |  |
| O=S1(=O)CC(N2CCN(c3ccccn3)CC2)CN1Cc1ccc(F)cc1 (configuration not stated) | -24.7 |  |
| OC(c1ccccc1)c1nc(/C=C/c2ccc(C(F)(F)F)cc2)cs1 (configuration not stated) | 20.1 |  |
